The whole screen tested about 64,000 compounds, of which about 1,900 (3%) were called active.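 How the source made its calls: active means fluorescence rise, raw or as B-score row- and column-corrected plate score, outside the 99.7% band of its plate's samples, either direction; inactive means the rest.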 Many of the other results were omitted from the sample, so actives are more common in it than they were.
tested on: Muscarinic acetylcholine receptor M1; test: direct activation of M1 receptor calcium signal – CHO-M1 cells, Fluo-4 calcium, agonist mode, primary screen (AID 626); settings: Fluo-4 calcium fluorescence, at 10 µM, stronger effect = higher value

Compound	B-score
O=C(c1cc(-c2ccncc2)nc2ccccc12)N1CCC2(CC1)OCCO2	0.114 (inactive)
Cc1cccc(-n2c(C)nc3cc(C(=O)N4CCC5(CC4)OCCO5)ccc32)c1	-0.0322 (inactive)
Cc1ccc(P(=S)(c2ccc(C)o2)N2CCOCC2)o1	0.695 (inactive)
O=C(c1cc2nc(-c3ccccc3)cc(-c3ccccc3)n2n1)N1CCC2(CC1)OCCO2	6.7 (active)
Cn1c(C(=O)N2CCC(C(=O)N3CCC4(CC3)OCCO4)CC2)cc2sccc21	-0.378 (inactive)
